# Compounds with a hit are over-represented: about 21% of the library has one in this group of screens.
# CHX counter: affects cycloheximide protein synthesis inhibition readout, counter-screen | cell reporter, cycloheximide protein synthesis inhibition counterscreen | max response, % | 300,000 tested, 12% active; in the data active = max response mostly above about 13%, no sharp cut-off; inactive = mostly below about 14%; note: read at 38.3 µM for the half of the compounds with a filed dose; 0% is about no effect
# Pf growth 48h: inhibits P. falciparum growth in the first generation, 48 h | P. falciparum luciferase growth in erythrocytes, 48 h | Potency, µM (series often up to 28.7 µM), inactives show at the highest dose activity change, negative = inhibition, most hits filed as inhibitors | 310,000 tested, 5.9% active; note: potency is the fitted concentration of half-maximal effect; % is set by controls: 0 for no effect and ±100 for the full control effect
#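 Firefly luciferase activity from engineered P. falciparum reports growth; inhibitors lower the luminescent signal. Cultures contained 2% hematocrit erythrocytes at 0.1% final parasitemia.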
# NS1 function inh: inhibitors of influenza NS1 protein function | Potency, µM (titrated, usually from 46.1 µM), inactives show at the highest dose activity, positive = more growth | 270,000 tested, 0.4% active | AID 2326; calls by dose curve; note: potency is the fitted concentration of half-maximal effect; actives are rising curves; nearly all actives have a fitted effect of over 50% in size
#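 Compounds were scored for reversing the slow growth caused by influenza A NS1 in S. cerevisiae, measured by optical density at 600 nm. Assay medium contained 2% galactose at pH 6.0; NS1-free yeast of the same strain were the positive control.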
# Shiga inhibitor: inhibitors of Shiga toxin in Vero cells. 290,000 tested, 9.2% active. Vero cells, Shiga toxin protein synthesis inhibition reporter. inhibition, % at 38.7 µM; in the data active = inhibition mostly above about 28%, no sharp cut-off; inactive = mostly below about 43%; note: 0% is about no effect
# Pf growth 96h: P. falciparum growth inhibition at 96 hour, primary screen for plastid delayed-death inhibitors; P. falciparum luciferase reporter growth, 96 h; Potency, µM (titrated, usually from 28.7 µM), for the others: at the top dose activity change, negative = inhibition, usual class: inhibitors; 320,000 tested, 6.9% active; AID 504834; note: potency is the fitted concentration of half-maximal effect; % is set by controls: 0 for no effect and ±100 for the full control effect
#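 Two parasite generations (96 h, 37 C, 5% CO2) of compound exposure in infected erythrocytes (0.05% parasitemia, 2% hematocrit). Luciferase-reporter P. falciparum; decreased luminescence indicates inhibited growth, aimed at apicoplast-acting delayed death.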
# Numbers without * were called inactive; ? = inconclusive; nt = no result given; + = active, no number; [ ] = another dose, or the depositor's remark. Unless noted, calls come from the whole dose curve; as a rule, active = well fitted inhibition curve with a large enough effect; inconclusive = small, poorly fitted or top-dose-only effect, or another doubt; inactive = no such curve, though single readings can be large or run the other way.
SMILES,CHX counter,Pf growth 48h,NS1 function inh,Shiga inhibitor,Pf growth 96h
COc1cc(OC)c(C(=O)Nc2ccc(S(=O)(=O)N3CCCCC3)cc2)cc1OC,nt,?,nt,nt,14.7µM*
Cc1ccccc1NC1=C(Cl)C(=O)OC1OC(C)C (stereo unspecified),6.0,nt,2.3%,-6.5,-3.2%
O=C(/C=C/NNC(=O)c1ccccc1O)c1ccccc1,31.6*,18.5%,10.4%,nt,-28.9%
N#C/C(=C(\O)C(=O)O)c1ccc(-c2cccc3ccccc23)cc1,nt,nt,-7.2%,nt,nt
Cc1cc(C(=O)CCC(=O)NCC2COc3ccccc3O2)c(C)s1 (stereo unspecified),nt,?,nt,nt,17.7%
CN(CCOC(=O)c1ccc2c(c1)OCCO2)C(C)(C)C,16.7*,12.1%,-2.7%,23.0,57.4%
C=CCSc1nc(C)c(CCCC)c(=O)[nH]1,-4.1,-3.6%,1.0%,31.9,25.5%
COc1ccc(C(C)=O)cc1COc1nc(C)nc2ccccc12,7.8,-4.7%,nt,1.5,8.7%
CN(C)CCCN(C(=O)c1ccc([N+](=O)[O-])o1)c1nc2cc3c(cc2s1)OCO3,55.0*,4.3%,-22.1%,59.6*,-1.3%
CCOC(=O)N/N=C/c1c(C)nn(-c2ccccc2Cl)c1Cl,26.6*,?,-5.1%,33.4,10.4µM*
CCc1ccc(NC(=O)CSc2nnc(CNC(=O)c3cccs3)o2)cc1,1.1,9.2%,-8.8%,-10.2,?
O=C(Nc1ccccc1)Nc1cccc(-c2cn3cccnc3n2)c1,-2.7,0.0%,-11.5%,-4.3,32.9%
Cc1ccccc1SCCNC(=O)c1ccccc1Br,42.7*,53.2%,-11.1%,98.8*,?
O=C(N/N=C/C=C/c1ccco1)c1ccccc1Cl,18.0,19.2%,nt,41.8,-5.5%
Cc1ccccc1Cn1ccc(NC(=O)c2nn3cccnc3c2Cl)n1,22.2*,2.2%,-3.5%,46.5,-44.7%[5.75 µM]
CCCc1cc(=O)oc2c3c(c4c(c12)OC(C)(C)C=C4)OC(C)C(C)C3O (stereo unspecified),-2.4,?,0.2%,-6.3,10.4µM*
CC(C)Cc1cc(C(=O)N2CCN(c3ccc(F)cc3)CC2)no1,10.9,4.9%,-8.2%,13.7,-29.2%
COc1cccc(/C=N/NC(=O)c2cccc3ccccc23)c1,13.4,-17.0%,-6.1%,8.5,?
CCCCCCN(C(=O)CCCCCN1C(=O)NC(c2ccc(-c3ccccc3)cc2)C(C(=O)OCc2ccccc2)=C1C)C(C(=O)NCCCC)c1ccc(OCC(=O)OC)cc1 (stereo unspecified),-4.2,?,20.9%,-16.3,4.65µM*
Cc1nnc(SCC(=O)N2CCc3ccccc32)s1,19.6*,14.7%,-6.7%,+,?
COC(=O)c1cc2ccsc2n1Cc1nc(-c2cccc(Cl)c2)oc1C,-5.8,nt,5.5%,-20.3,4.15µM*
CCOc1ccc(S(=O)(=O)N2CCN(CC)CC2)cc1NC(=O)c1ccccc1F,-5.0,-4.1%,-5.2%,-8.4,-32.0%
O=C(Nc1cccnc1)c1ccc([N+](=O)[O-])o1,38.4*,?,-6.2%,70.7*,0.0%
Cc1ccc(S(=O)(=O)N2CCSC2=Nc2ccccc2)cc1,-2.3,-10.2%,-52.5%,6.0,-25.9%
O=S1(=O)CCO[C@H]2Cc3ccccc3[C@H]2N1Cc1ccccc1F,-4.0,0.0%,3.5%,-9.3,-39.9%
O=C(Nc1ccc2c(c1)OCO2)N1CCN(c2ccc(F)cc2)CC1,18.6*,9.0%,-3.7%,46.3,-4.0%
Cc1nc2ccc(OC(=O)c3ccccc3)cc2s1,13.5*,-14.0%,-31.0%,18.9,-11.0%
CCOC(=O)CCc1c(C)nc2cc(-c3ccccc3OC)[nH]n2c1=O,-3.2,?,-0.6%,6.1,?
O=C1CSC(=Nc2cccc([N+](=O)[O-])c2)N1,-1.7,-17.8%,-5.7%,-20.6,1.65µM*
CNC(=O)c1cc(C(=O)c2c(Cl)cccc2Cl)c[nH]1,-1.4,3.2%,4.6%,-8.5,5.2%

# Assay outcomes as filed in PubChem.
